Here are results for one sequence from publication PMC7862700, “An all-to-all approach to the identification of sequence-specific readers for epigenetic DNA modifications on cytosine”.

What all share (experiment): DAPPL (digital affinity profiling via proximity ligation, sequencing); 10 mM Tris-HCl pH 7.5, 50 mM NaCl, 1 mM DTT, 4% glycerol, room temperature, 30 min; GST-TFs on glutathione beads, 16-mer random dsDNA library, 0.1% formaldehyde crosslink after washing; high values mean tight binding
Test [1] addresses T1, FEV (Homo sapiens, UniProt Q99581 1-238).
T1 sequence: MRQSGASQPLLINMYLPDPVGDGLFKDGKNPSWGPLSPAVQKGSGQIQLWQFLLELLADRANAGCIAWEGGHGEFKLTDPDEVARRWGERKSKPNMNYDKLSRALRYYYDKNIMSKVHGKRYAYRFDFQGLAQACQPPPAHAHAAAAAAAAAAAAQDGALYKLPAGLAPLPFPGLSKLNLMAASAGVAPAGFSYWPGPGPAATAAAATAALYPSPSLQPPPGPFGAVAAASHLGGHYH
Conditions: protein: recombinant; tags: N-terminal GST; dsDNA, one strand shown. In a few lines: (§1)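 Yeast served to express human transcription factors as GST fusions, which were then captured on glutathione beads and labelled with DNA barcodes. Pooled with a tag-only sample, they were incubated with 200 nmole of a 16-mer random double-stranded DNA library for 30 min at room temperature in Tris/NaCl/DTT/glycerol buffer, washed, crosslinked with 0.1% formaldehyde, ligated by proximity, amplified by PCR and sequenced. Dividing each hexamer's read frequency for a factor by its frequency for the tag-only sample gives the binding signal.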

The target of test [2] is ETV5 (Homo sapiens, UniProt P41161 1-510). Conditions: protein: recombinant; tags: N-terminal GST; dsDNA, one strand shown. In a few lines:
as §1

Test [3] addresses HSF1 (Homo sapiens, UniProt Q00613 1-529). Conditions: protein: recombinant; tags: N-terminal GST; chain copies: 3; dsDNA, one strand shown. The method, boiled down:
as §1

The target of test [4] is T2, SPIC (Homo sapiens, UniProt Q8N5J4 1-248).
T2 sequence: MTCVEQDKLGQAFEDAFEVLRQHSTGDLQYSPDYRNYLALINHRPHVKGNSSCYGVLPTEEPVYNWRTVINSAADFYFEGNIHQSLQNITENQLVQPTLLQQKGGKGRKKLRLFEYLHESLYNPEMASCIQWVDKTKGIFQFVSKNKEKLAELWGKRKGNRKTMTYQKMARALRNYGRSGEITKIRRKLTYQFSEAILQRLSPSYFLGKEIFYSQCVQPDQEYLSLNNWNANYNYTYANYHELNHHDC
Conditions: protein: recombinant; tags: N-terminal GST; dsDNA, one strand shown. In a few lines:
as §1

For test [5], the target named is ELF4 (Homo sapiens, UniProt Q99607 1-663). Conditions: protein: recombinant; tags: N-terminal GST; dsDNA, one strand shown. In a few lines:
as §1

Test [6] concerns the target T3, ELK4 (Homo sapiens, UniProt P28324-2 1-405).
T3 sequence: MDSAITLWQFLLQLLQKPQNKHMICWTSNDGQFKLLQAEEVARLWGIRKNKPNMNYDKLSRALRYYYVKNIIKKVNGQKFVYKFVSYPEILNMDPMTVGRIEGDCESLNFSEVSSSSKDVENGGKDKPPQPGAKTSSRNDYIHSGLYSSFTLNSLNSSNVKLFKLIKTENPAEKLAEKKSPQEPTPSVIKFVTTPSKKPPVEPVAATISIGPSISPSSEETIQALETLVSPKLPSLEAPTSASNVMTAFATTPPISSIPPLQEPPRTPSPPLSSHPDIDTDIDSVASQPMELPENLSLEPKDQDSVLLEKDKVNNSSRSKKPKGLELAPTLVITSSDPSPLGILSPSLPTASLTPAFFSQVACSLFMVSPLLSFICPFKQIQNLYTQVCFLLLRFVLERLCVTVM
Conditions: protein: recombinant; tags: N-terminal GST; dsDNA, one strand shown. The method, boiled down:
as §1

For test [7], the target named is T4, ETV2 (Homo sapiens, UniProt O00321 1-342).
T4 sequence: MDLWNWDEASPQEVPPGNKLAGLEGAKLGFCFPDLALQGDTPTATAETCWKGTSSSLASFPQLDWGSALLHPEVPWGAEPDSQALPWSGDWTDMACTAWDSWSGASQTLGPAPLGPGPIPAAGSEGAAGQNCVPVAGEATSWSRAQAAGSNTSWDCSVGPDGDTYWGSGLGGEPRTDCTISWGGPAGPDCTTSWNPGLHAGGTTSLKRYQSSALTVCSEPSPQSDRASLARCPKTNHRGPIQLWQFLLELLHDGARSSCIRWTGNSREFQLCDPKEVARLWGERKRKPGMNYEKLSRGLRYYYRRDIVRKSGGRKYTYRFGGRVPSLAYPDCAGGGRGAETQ
Conditions: protein: recombinant; tags: N-terminal GST; dsDNA, one strand shown. The method, boiled down: as §1

Test [8] concerns the target T5, ELF3 (Homo sapiens, UniProt P78545 1-371).
T5 sequence: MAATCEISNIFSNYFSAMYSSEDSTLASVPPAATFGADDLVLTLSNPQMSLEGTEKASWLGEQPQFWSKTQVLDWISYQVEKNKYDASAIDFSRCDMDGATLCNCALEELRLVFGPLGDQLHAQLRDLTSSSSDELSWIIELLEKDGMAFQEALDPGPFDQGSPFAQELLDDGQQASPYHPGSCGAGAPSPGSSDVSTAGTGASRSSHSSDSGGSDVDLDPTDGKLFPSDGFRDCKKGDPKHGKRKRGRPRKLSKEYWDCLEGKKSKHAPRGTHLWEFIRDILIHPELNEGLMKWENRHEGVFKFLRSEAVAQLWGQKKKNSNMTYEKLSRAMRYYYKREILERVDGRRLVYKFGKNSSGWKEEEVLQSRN
Conditions: protein: recombinant; tags: N-terminal GST; dsDNA, one strand shown. The method, boiled down: as §1

In test [9] the target is CRX (Homo sapiens, UniProt O43186 1-299). Conditions: protein: recombinant; tags: N-terminal GST; dsDNA, one strand shown. The method, boiled down:
as §1

Test [10] deals with ETV1 (Homo sapiens, UniProt P50549 1-477). Conditions: protein: recombinant; tags: N-terminal GST; dsDNA, one strand shown. In a few lines: as §1
The target in test [11] is T6, ERF (Homo sapiens, UniProt P50548 1-548).
T6 sequence: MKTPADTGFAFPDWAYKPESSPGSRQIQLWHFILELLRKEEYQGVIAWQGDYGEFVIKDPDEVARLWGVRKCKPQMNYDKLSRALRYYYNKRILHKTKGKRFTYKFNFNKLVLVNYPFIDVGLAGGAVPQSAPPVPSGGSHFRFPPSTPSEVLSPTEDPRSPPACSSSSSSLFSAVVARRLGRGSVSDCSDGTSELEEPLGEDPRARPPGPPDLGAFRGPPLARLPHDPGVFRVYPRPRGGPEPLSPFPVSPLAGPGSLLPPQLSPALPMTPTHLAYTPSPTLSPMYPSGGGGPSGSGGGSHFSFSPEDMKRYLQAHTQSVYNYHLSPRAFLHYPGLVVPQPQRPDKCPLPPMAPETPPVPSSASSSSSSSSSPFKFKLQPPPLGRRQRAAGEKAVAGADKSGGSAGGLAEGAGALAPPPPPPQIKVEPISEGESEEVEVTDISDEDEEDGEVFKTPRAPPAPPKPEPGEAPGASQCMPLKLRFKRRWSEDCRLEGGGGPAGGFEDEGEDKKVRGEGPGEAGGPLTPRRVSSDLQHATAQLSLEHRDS
Conditions: protein: recombinant; tags: N-terminal GST; dsDNA, one strand shown. The method, boiled down:
as §1

For test [12], the target named is T7, ETV3L (Homo sapiens, UniProt Q6ZN32 1-361).
T7 sequence: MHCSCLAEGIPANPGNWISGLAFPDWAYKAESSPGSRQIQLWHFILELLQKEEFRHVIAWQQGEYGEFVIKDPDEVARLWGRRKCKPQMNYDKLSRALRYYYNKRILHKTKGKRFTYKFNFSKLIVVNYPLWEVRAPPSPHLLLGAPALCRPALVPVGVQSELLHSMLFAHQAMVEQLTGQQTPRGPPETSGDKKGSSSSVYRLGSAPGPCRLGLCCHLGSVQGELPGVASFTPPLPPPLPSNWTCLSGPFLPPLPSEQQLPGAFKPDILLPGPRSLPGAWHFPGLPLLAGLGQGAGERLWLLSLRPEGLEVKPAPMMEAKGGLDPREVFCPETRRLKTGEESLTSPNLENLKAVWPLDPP
Conditions: protein: recombinant; tags: N-terminal GST; dsDNA, one strand shown. In a few lines: as §1

Test [13] concerns the target T8, ETS2 (Homo sapiens, UniProt P15036 1-469).
T8 sequence: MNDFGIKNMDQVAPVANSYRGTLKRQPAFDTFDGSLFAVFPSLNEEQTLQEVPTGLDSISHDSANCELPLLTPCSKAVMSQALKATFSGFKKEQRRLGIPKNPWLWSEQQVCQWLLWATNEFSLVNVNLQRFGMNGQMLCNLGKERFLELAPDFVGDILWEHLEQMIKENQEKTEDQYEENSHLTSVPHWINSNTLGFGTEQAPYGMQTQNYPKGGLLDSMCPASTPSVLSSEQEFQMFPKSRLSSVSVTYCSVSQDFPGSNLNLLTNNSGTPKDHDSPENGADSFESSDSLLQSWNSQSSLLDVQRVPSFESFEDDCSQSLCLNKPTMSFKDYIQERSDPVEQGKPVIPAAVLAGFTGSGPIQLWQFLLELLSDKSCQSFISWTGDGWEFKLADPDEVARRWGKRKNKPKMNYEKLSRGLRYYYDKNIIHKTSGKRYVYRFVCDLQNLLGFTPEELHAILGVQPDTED
Conditions: protein: recombinant; tags: N-terminal GST; dsDNA, one strand shown. The method, boiled down: as §1

Test [14] concerns the target T9, SPDEF (Homo sapiens, UniProt O95238 1-335).
T9 sequence: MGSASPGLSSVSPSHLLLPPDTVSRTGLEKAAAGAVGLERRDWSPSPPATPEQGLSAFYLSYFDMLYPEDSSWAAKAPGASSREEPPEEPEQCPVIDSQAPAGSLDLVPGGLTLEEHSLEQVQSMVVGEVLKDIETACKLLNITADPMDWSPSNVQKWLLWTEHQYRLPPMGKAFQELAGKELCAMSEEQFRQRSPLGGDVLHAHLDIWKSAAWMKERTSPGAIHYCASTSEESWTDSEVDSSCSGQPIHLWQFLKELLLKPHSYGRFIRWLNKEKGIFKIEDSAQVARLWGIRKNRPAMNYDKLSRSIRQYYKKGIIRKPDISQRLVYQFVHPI
Conditions: protein: recombinant; tags: N-terminal GST; dsDNA, one strand shown. The method, boiled down:
as §1

Test [15] concerns the target T10, ETV7 (Homo sapiens, UniProt Q9Y603 1-341).
T10 sequence: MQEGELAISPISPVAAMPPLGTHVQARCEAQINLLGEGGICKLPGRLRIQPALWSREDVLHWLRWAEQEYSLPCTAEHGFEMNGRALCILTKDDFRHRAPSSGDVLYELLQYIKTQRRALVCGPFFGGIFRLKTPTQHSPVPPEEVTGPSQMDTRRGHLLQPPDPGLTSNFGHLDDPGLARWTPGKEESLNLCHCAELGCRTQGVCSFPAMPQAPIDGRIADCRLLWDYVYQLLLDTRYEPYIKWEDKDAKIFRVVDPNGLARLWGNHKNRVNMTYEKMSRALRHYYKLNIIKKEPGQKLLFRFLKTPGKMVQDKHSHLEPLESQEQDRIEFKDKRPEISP
Conditions: protein: recombinant; tags: N-terminal GST; dsDNA, one strand shown. In a few lines: as §1

The target in test [16] is T11, ELF5 (Homo sapiens, UniProt Q9UKW6-2 1-255).
T11 sequence: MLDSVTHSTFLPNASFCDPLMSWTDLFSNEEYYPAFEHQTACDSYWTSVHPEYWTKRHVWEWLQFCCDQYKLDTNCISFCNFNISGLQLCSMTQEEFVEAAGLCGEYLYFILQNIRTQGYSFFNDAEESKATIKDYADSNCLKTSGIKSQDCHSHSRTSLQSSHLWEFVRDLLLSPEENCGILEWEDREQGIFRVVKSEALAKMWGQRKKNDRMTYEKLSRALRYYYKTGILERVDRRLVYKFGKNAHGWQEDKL
Conditions: protein: recombinant; tags: N-terminal GST; dsDNA, one strand shown. In a few lines: as §1

In test [17] the target is T12, ETV3 (Homo sapiens, UniProt P41162-2 1-143).
T12 sequence: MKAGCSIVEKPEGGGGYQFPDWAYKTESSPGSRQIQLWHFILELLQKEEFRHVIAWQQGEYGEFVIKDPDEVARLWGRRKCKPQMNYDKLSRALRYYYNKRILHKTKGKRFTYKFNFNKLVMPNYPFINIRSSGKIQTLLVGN
Conditions: protein: recombinant; tags: N-terminal GST; dsDNA, one strand shown. In a few lines: as §1

Test [18] deals with ETV6 (Homo sapiens, UniProt P41212 1-452). Conditions: protein: recombinant; tags: N-terminal GST; dsDNA, one strand shown. The method, boiled down:
as §1

Sequence of CRX (O43186 whole entry): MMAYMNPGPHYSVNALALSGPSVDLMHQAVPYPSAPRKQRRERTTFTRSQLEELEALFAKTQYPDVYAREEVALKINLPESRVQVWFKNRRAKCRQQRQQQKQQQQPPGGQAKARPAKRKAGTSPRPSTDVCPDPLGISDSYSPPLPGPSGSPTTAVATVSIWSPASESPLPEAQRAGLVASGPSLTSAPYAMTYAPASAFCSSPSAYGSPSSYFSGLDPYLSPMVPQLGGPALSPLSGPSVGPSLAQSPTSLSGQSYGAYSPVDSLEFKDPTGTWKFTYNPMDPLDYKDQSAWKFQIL
Sequence of ETV1 (P50549 whole entry): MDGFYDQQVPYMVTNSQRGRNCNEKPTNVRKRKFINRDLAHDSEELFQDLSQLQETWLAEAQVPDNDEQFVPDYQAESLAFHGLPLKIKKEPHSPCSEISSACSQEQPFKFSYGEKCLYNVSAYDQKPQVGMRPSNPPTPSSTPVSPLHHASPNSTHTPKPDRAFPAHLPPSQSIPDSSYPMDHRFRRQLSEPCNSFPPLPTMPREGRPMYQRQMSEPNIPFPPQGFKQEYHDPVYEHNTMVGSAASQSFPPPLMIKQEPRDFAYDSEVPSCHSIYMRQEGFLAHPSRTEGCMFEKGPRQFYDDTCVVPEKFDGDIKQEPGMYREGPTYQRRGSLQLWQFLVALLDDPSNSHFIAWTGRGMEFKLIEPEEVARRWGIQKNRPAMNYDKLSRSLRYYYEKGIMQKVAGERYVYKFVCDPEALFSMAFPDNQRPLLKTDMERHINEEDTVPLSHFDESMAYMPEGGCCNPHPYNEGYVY
Sequence of HSF1 (Q00613 whole entry): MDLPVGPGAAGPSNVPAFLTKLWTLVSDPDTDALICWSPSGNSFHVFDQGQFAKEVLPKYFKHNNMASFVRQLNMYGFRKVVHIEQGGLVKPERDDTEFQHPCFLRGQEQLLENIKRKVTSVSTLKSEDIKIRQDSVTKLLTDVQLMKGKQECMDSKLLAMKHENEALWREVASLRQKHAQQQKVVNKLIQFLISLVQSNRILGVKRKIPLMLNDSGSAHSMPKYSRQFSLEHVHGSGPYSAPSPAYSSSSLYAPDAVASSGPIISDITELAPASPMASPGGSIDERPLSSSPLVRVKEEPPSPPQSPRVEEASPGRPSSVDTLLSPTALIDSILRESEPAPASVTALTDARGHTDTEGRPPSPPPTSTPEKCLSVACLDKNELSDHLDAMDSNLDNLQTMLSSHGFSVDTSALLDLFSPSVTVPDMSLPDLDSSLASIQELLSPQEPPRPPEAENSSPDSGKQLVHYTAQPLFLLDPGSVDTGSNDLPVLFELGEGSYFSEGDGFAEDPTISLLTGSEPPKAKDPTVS
Sequence of ETV5 (P41161 whole entry): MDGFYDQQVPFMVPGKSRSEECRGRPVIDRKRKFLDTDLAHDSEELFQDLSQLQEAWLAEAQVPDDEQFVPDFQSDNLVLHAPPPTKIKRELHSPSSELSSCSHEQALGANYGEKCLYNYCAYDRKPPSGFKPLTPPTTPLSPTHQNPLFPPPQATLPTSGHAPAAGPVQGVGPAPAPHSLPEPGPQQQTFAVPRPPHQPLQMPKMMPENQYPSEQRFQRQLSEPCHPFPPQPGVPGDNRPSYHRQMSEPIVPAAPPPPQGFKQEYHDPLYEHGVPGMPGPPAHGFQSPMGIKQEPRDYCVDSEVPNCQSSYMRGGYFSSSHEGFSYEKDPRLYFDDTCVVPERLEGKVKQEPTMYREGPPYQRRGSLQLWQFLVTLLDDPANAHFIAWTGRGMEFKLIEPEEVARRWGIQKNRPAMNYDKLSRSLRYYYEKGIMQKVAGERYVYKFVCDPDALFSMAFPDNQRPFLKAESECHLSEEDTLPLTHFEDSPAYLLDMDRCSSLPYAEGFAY
Sequence of ETV6 (P41212 whole entry): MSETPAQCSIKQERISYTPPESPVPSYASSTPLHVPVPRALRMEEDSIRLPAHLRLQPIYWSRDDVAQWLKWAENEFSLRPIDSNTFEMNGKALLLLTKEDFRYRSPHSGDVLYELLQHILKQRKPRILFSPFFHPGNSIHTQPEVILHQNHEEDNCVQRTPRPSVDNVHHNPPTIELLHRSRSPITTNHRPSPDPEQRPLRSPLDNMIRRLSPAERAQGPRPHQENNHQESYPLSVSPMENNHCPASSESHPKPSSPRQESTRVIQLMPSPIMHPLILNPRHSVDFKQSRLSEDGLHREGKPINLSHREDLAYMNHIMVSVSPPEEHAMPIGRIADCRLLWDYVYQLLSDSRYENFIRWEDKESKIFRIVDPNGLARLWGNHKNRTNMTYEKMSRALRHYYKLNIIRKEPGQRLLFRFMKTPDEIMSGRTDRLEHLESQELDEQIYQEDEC
Sequence of ELF4 (Q99607 whole entry): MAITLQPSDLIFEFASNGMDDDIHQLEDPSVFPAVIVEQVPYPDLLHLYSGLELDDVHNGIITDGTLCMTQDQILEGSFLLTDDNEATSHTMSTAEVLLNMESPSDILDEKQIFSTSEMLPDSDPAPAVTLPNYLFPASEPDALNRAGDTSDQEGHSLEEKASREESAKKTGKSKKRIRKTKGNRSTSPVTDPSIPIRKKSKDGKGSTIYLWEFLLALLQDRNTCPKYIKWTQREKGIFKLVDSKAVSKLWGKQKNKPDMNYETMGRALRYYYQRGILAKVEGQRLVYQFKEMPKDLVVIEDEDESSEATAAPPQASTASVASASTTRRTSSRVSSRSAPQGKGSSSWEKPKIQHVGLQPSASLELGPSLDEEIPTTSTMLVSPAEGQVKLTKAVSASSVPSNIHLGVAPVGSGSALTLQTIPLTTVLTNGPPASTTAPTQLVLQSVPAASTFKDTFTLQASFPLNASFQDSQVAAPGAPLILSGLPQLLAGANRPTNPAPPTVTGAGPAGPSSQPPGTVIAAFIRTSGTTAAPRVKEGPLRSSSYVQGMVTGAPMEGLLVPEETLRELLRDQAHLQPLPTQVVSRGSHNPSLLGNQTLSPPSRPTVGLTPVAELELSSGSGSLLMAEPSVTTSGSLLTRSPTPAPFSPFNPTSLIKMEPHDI

As to AAATCT, the binding signal in test [1] was 1.29 fold enrichment (6-mer frequency, TF over GST control); in test [2] it was 1.31 fold enrichment (6-mer frequency, TF over GST control); in [3] it was 1.75 fold enrichment (6-mer frequency, TF over GST control); in [4] it was 1.39 fold enrichment (6-mer frequency, TF over GST control); in test [5], 1.34 fold enrichment (6-mer frequency, TF over GST control); in test [6], 1.25 fold enrichment (6-mer frequency, TF over GST control). Besides, the binding signal in test [7] was 1.24 fold enrichment (6-mer frequency, TF over GST control); in test [8] it was 1.25 fold enrichment (6-mer frequency, TF over GST control); in test [9] it was 2.03 fold enrichment (6-mer frequency, TF over GST control); in test [10], 1.35 fold enrichment (6-mer frequency, TF over GST control); in test [11], 1.3 fold enrichment (6-mer frequency, TF over GST control); in test [12], 1.32 fold enrichment (6-mer frequency, TF over GST control). Besides, the binding signal in [13] was 1.33 fold enrichment (6-mer frequency, TF over GST control); in test [14], 1.25 fold enrichment (6-mer frequency, TF over GST control); in test [15], 1.16 fold enrichment (6-mer frequency, TF over GST control); in test [16] it was 1.27 fold enrichment (6-mer frequency, TF over GST control); in test [17], 1.19 fold enrichment (6-mer frequency, TF over GST control); in [18], 1.24 fold enrichment (6-mer frequency, TF over GST control).
